Rows were chosen to be rich in hits. Some 11% of all compounds tested hit in one or more screens of this group.
PNC assembly inh = perinucleolar compartment assembly inhibition. PC3M PTB-GFP, PNC prevalence imaging, 16 h; stronger effect = lower value. activity change (PNC), negative = inhibition, % at 10 µM. 3.1% of 140,000 active. AID 2417;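 active means readout at or below -70, meaning at least 70% loss of cells showing the perinucleolar compartment, a nuclear body marking cancer cells; inconclusive means readout between -30 and a set limit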;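 further: plate controls were DMSO wells for no effect and camptothecin positive control wells for full effect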
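PC3M cells stably expressing PTB-GFP, 750–1000 cells/well, treated 16 h at 37 °C with compound (23 nl of library stock), in duplicate. After paraformaldehyde fixation and Hoechst stain, imaged at 20x; PNC prevalence scored by image analysis.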
HPGD inh = blocks human HPGD enzyme activity; P15428; purified HPGD, NADH fluorescence kinetic, PGE2 substrate; Potency, µM, without a hit: at the highest dose activity change, negative = inhibition, usual class: inhibitors; 4.3% of 150,000 active; AID 894; further: potency means the concentration at half of the fitted maximal effect
Target sequence (P15428 whole entry, looked up): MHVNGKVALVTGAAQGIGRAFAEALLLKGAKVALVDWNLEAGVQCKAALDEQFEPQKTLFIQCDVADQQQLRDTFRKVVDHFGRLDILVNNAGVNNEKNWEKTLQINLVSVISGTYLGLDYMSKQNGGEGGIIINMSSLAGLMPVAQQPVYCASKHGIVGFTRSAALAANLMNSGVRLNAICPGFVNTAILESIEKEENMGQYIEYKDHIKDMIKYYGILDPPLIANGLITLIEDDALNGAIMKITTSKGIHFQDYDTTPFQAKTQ
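NADH formation kinetics: reaction with 30 uM PGE2 and 1 mM NAD+ (final), 20 nM enzyme, Tris-HCl pH 8 with Tween 20, after 15 min compound preincubation at room temperature. Fluorescence change, last versus first of five reads.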
ALDH1A1 inh = ALDH1A1 (human) enzyme inhibition; AID 1030; Potency, µM (doses to about 75.3 µM), inactives show at the top dose activity, negative = inhibition, most hits filed as inhibitors; P00352; 7.3% of 220,000 active; Purified ALDH1A1, NADH fluorescence, propionaldehyde substrate;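 further: potency means the concentration at half of the fitted maximal effect; plate controls were no enzyme wells and a reference inhibitor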
Active calls of the source: *; ? = inconclusive; / = no result shown; ! = a repeat was not active; [ ] = dose if it differs, or a comment. Unless noted, the call rests on the fitted dose curve; in most records, active means well fitted inhibition curve with a large enough effect (not every such curve was filed as active); inconclusive means small, poorly fitted or top-dose-only effect, or another doubt; inactive means no such curve, though single readings can be large or run the other way. Unless noted, on the % scale 0 is the no-effect control and ±100 the full control effect.

SMILES	PNC assembly inh	HPGD inh	ALDH1A1 inh
O=C(c1ccccc1)N1CCN(c2ncnc3sc4c(c23)CCC4)CC1	3	-14%	1.3µM*
OCCN(CCO)c1ncnc2nc[nH]c12	/	-12%	17%[13.5 µM]
CC(C)OC(=O)c1cccc(C(=O)OCc2ccco2)n1	-10	-7%	8.9µM*
O=S(=O)(O)c1ccc(N=Nc2ccc3c(S(=O)(=O)O)cccc3c2O)c2ccccc12	/	-11%	2%[13.5 µM]
Nc1nnnn1/N=C/c1cccc(OCc2ccccc2Cl)c1	-24	-7%	1%
O=C(CCS(=O)(=O)c1cccc2nonc12)N1CCOCC1	-7	1%	?
CC12CCC(C(=O)N(c3ccccn3)c3ccccn3)(OC1=O)C2(C)C (stereo not drawn)	-11	-9%	10%
Cn1c(-c2ccccc2)cnc1NCc1cc2c(cc1[N+](=O)[O-])OCO2	14	-16%	13µM*
CCCN1CCOC(CC(=O)Nc2ccc([N+](=O)[O-])cc2)C1=O (stereo not drawn)	/	/	8.9µM*
CC1=C(C(=O)Nc2cccnc2)C(c2ccncc2)n2nnnc2N1 (stereo not drawn)	-8	-12%	-5%
O=C(CCNc1ccc(Cc2ccncc2)cc1)c1ccc([N+](=O)[O-])cc1	/	/	0.11µM*
Cc1ccc(NCc2nc3ccccc3n2CCOc2ccccc2)cc1	-21	?	?
CCOC(=O)N1CCC(N2CC34C=CC(O3)C(C(=O)O)C4C2=O)CC1 (stereo not drawn)	-108*	-12%	5%
N#C/C(=C\c1cn(-c2ccccc2)nc1-c1cccnc1)c1nnc2n1CCCCC2	11	?	-4%
COc1cc(C(=S)N2CCCC2)cc(Cl)c1OCC(=O)Nc1ccc(C)cc1C	6	7.9µM*	2.5µM*
Cc1ccccc1NS(=O)(=O)c1cc(C(=O)Nc2cccc([N+](=O)[O-])c2)ccc1C	110	-11%	22µM*
COc1ccc(C2SCCN2C(=S)Nc2ccc(Cl)cc2)cc1 (stereo not drawn)	26	?	?
CCc1ccc(C(C)NC(=O)/C(C#N)=C\c2cn[nH]c2-c2ccccc2)cc1 (stereo not drawn)	7	-13%	?
COc1cc(NC(=O)C(=O)NNC(=O)C2CCCCC2)c(OC)cc1Cl	-95*	-16%	3%
COc1ccc(NC(=O)N2CCCC3(CCN(C(=O)c4cccc(F)c4)CC3)C2)cc1	/	-9%	?
O=C1/C(=C/c2ccccc2)SC(=S)N1N1C(=O)C2CC2C1=O (stereo not drawn)	/	/	1%
O=C(O)C12CC3CC(C1)CC(n1cnc(Cl)n1)(C3)C2	-6	-2%	6%
CCNC(=S)N=Nc1c(O)[nH]c2ccc([N+](=O)[O-])cc12	/	/	1%
COc1ccc(CCCNC(=O)CC#N)cc1OC	-26	/	-1%
CN(C)C=C1C(=O)c2ccccc2C1=O	?	-6%	?
SMILES	PNC assembly inh	HPGD inh	ALDH1A1 inh
Cc1cc(=O)[nH]c2c1c(C)nn2C1CCOC(C)(C)C1 (stereo not drawn)	43	-22%	?
O=C1CC(N2CCN(c3nc4ccccc4s3)CC2)C(=O)N1c1cccc(F)c1 (stereo not drawn)	?	-23%	?
CC(C)CCSc1nc(N)c(C#N)cc1C#N	?	-23%	?
Cc1cc(C)c(NC(=O)C2CCCN2CCOC(=O)c2ccccc2)c(C)c1 (stereo not drawn)	?	-10%	?
CCOC(=O)C1=NNC2C(=O)N(C3CCCCC3)C(=O)C12 (stereo not drawn)	-11	-5%	13µM*
c1ccc2scnc2c1	/	-14%	?
O=C(/C=C/c1cccc(F)c1)c1ccc(N2CCOCC2)cc1	/	/	13µM*
COc1cccc2cc(C(=O)N3C(C)CCCC3C)c(=O)oc12 (stereo not drawn)	19	28µM*	-8%
CCOC(=O)C1CCN(C(=S)Nc2ccc(CC)cc2)CC1	/	/	-9%
Nc1nnc(SCc2ccc(F)cc2)n1-c1ccccc1	-19	-12%	12%
CCc1ccc(N(CC)C(=O)c2ccc3c(Cl)c4c(nc3c2)CCC4)cc1	-3	?	?
O=C(O)COc1ccc2c(c1)OCCO2	26	0%	5%
COc1cc(-c2n[nH]c(=S)n2-c2ccc(C)cc2)cc(OC)c1OC	/	/	-7%
O=C(Nc1ncnc2sc3c(c12)CCCCC3)c1ccco1	-124*	?	11%
CN(C)CC(=O)Nc1cc(C(F)(F)F)ccc1Cl	?	-16%	5%
Cc1cc(Cl)ccc1OC(C)C(=O)NCCCn1ccnc1 (stereo not drawn)	/	/	1%
COc1ccc(C(=O)OCC(N)=O)cc1[N+](=O)[O-]	-30	1%	-1%
Cc1ccc(NC(=O)CCn2cnc3ccccc3c2=O)cc1Cl	-10	-2%	0%
COc1ccc(N(CC(=O)NCc2cccs2)S(=O)(=O)c2c(C)nn(C)c2C)cc1	39	-8%	?
CCN1CCCC1CNC(=O)c1csc2c1CCCC2 (stereo not drawn)	-85*	-4%	0%
CSc1ncc(Cl)c(C(=O)Nc2ccccc2Cl)n1	?	-14%	3%
Cc1ccc(O)c(C(=O)c2cnn(C(=O)COc3ccc(Cl)cc3)c2)c1	4	-29%	1.8µM*
CC(=O)OCC(=O)Nc1ccccc1OC(F)F	/	/	9%
COc1ccc(C(=O)CCN2CCCCCC2)cc1	10	-16%	0.063µM*
CCN1CCN(S(=O)(=O)Cc2ccccc2)CC1	12	-13%	10%
SMILES	PNC assembly inh	HPGD inh	ALDH1A1 inh
C=CCC(O)(CCN1CCCCC1)c1ccccc1 (stereo not drawn)	-14	-17%	-4%
CCCCn1c(=O)nc2n(-c3ccc(OC)cc3)c3ccccc3cc-2c1=O	/	/	8.9µM*
O=C(CSc1nnc(COc2cccc3ccccc23)o1)N1c2ccccc2CCc2ccccc21	7	-2%	22µM*
COC(=O)CCNC(=O)Cn1cnc2sc3c(c2c1=O)CCCC3	/	/	-7%
Cc1cc(C)n(-c2cc(-c3ccccc3)nc(C)n2)n1	26	4%	3%
Cc1ccc(NC(=O)c2ccc(C(C)(C)C)cc2)cc1[N+](=O)[O-]	16	-22%	4%
COc1cccc(NS(=O)(=O)c2nc3nc(C)cc(C)n3n2)c1	-16	-9%	7%
O=C(CN1C(=O)C2C3c4ccccc4C(c4ccccc43)C2C1=O)Nc1cccc(C(=O)O)c1 (stereo not drawn)	?	-3%	1%
O=C(c1cc2cc([N+](=O)[O-])ccc2oc1=O)N1CCOCC1	/	/	13µM*
Cc1ccc(C(CCN)c2ccco2)cc1 (stereo not drawn)	16	-5%	-1%
CCOC(=O)c1nn(-c2ccccc2)c(=O)c2c(N)scc12	9	-20%	?
Cc1ccc(S(=O)(=O)Cc2ccc(C(=O)O)o2)cc1	-27	-23%	8.9µM*
O=C(CSc1ncn(-c2ccccc2)n1)Nc1nc2ccccc2s1	31	22µM*	13µM*
Cc1ccc2c(c1)C(CCN)C(=O)N2Cc1ccccc1 (stereo not drawn)	-23	-6%	32µM*
CCOC(=O)N1CCN(CC(O)COc2ccccc2C(C)C)CC1 (stereo not drawn)	56	-7%	-2%
